Values without a mark were called inactive. The rule behind the calls is not given here.
Target: Pantothenate synthetase (Mycobacterium tuberculosis (strain ATCC 25618 / H37Rv)) (UniProt P9WIL5)
Test: Coupled enzyme confirmation of inhibitors against recombinant Mtb PanC (AID 375);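 note: 0% = full reaction with vehicle and 100% = no enzyme background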
Settings: coupled enzyme assay; at 10 µM, stronger effect = higher value

Chain of Pantothenate synthetase (Mycobacterium tuberculosis (strain ATCC 25618 / H37Rv)) (P9WIL5 whole entry, looked up): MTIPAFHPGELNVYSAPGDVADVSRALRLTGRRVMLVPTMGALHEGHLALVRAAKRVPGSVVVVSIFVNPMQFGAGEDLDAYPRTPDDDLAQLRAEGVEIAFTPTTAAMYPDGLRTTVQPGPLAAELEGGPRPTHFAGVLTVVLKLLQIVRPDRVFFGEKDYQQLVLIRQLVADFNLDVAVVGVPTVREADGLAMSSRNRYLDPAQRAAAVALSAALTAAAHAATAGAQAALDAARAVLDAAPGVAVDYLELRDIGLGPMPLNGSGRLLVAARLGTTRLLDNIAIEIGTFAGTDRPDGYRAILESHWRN

SMILES	inhibition [%]
CC(=O)Nc1cccc(NC(=O)c2ccco2)c1	0
Cc1ccc(N2CCN(C(=O)c3ccccc3Br)CC2)c(C)c1	6
Cn1c(SCc2cccc3ccccc23)nnc1-c1ccco1	0
O=C(NCc1ccco1)C1(S(=O)(=O)c2ccc(Cl)cc2)CC1	0
COCC(=O)Nc1sc2c(c1C(=O)OC)CCC(C)C2 (stereo not given)	6
CC(=O)OCC(=O)[C@@]1(O)[C@H](C)C[C@H]2[C@@H]3CCC4=CC(=O)C=C[C@]4(C)[C@@]3(F)[C@@H](O)C[C@@]21C	4
Cc1cc(NS(=O)(=O)c2ccccc2)n(-c2ccccc2)n1	0
COc1ccccc1C(=O)N1CCN(C(=O)c2ccncc2)CC1	0
CNC(=O)CSc1nc2c(c(=O)n(C)c(=O)n2C)n1Cc1ccc(C)cc1	0
O=C(CSc1ncnc2c1cnn2-c1ccccc1)Nc1ccccc1	5
CC(=O)c1ccc(NC(=O)C2CCN(S(=O)(=O)c3cccc4cccnc34)CC2)cc1	4
O=C(NC1CCCC1)C1CC1c1ccccc1 (stereo not given)	0
CN(C)S(=O)(=O)c1ccc2c(c1)c(=O)c(C(=O)NCCCN1CCCCCC1)cn2C	0
C=CCN(CC=C)C(=O)c1ccncc1	0
Fc1c(F)c(F)c(CSc2nc3ccccc3[nH]2)c(F)c1F	3
FC(F)(F)c1cc(-c2ccco2)nc(-n2nnc3ccccc32)n1	0
CCOc1ccc(NC(=O)COC(=O)Cn2cnnn2)cc1OCC	0
CCOC(=O)c1ccc(NS(=O)(=O)c2ccc3c(c2)CCCN3C(C)=O)cc1	0
COc1ccc(-n2nc3cc(C)c(N)c(Br)c3n2)cc1	0
Cc1ccc(C)c(N2CCN(Cc3nnnn3C3CCCCC3)CC2)c1	1

SMILES	inhibition [%]
COc1ccc(-c2ccc(-c3nnc(-c4ccncc4)o3)cc2)cc1	4
CCOC(=O)C1CCCN(Cc2nc(N)nc(Nc3ccc(C)cc3)n2)C1 (stereo not given)	0
O=S1(=O)CC(N2CCCCC2)C(N2CCCCC2)C1 (stereo not given)	6
CC(=O)c1ccc(OCC(O)CN2CCN(Cc3ccc4c(c3)OCO4)CC2)cc1 (stereo not given)	3
Cc1ccc(-c2nnn(CC(=O)N(Cc3ccco3)C(C(=O)NC(C)(C)C)c3cccs3)n2)o1 (stereo not given)	0
Cc1nc(C)c(C(=O)C2=C(O)C(=O)N(CCCn3ccnc3)C2c2ccccc2)s1 (stereo not given)	1
CC(CN(C)Cc1ccccc1)OC(=O)c1ccc2c(c1)OCCO2 (stereo not given)	0
CCOCCCNC(=O)c1ccc2c(c1)ncn2C1CCCC1	5
O=C(N1CCN(Cc2ccccc2)CC1)C12CC3CC(CC(C3)C1)C2	0
CC(=O)N1CCN(c2ccc(S(=O)(=O)N3CCCCC3)cn2)CC1	0
COc1ccc(-n2nnnc2SCC(=O)c2ccc(O)c(O)c2)cc1	0
CCOC(=O)Nc1sc(=S)n(C)c1C	9
CC(C)(C)c1ccc(C(O)CCCN2CCC(C(O)(c3ccccc3)c3ccccc3)CC2)cc1 (stereo not given)	0
Cc1ccc(CNC(=O)C2CCN(S(=O)(=O)c3c(C)noc3C)CC2)cc1	3
COCCCn1c(SCC(=O)Nc2cccc(C)n2)nnc1-c1ccco1	0
CCOc1ccc(OCC)c(NC(=O)CCCN2C(=O)c3cccnc3C2=O)c1	0
CCn1ncc(C2=NOC(C(=O)NCc3ccccc3)C2)c1C (stereo not given)	6
CCCc1cc(=O)n2[nH]cnc2n1	0
Cc1c(C(=O)OC2CCCCC2)[nH]c2c1C(=O)CC(C)(C)C2	0
CCN(CC)c1ccc(NC(=O)c2[nH]c(C)c(C(C)=O)c2C)c(C)c1	0
